JMJD2A Tudor = blocks the human JMJD2A Tudor domain; AlphaScreen JMJD2A-Tudor / H3K4me3 peptide binding; O75164; AID 504339; Potency, µM (titrated, usually from 114 µM), for inactives: at the top dose activity change, negative = inhibition, actives largely listed as inhibitors; 390,000 tested, 4.4% active; also: % is scaled to controls: 0 for no effect and ±100 for the full control effect; nearly all actives have a fitted effect of over 50% in size
Target sequence (O75164 whole entry, looked up, the tested form may be a part): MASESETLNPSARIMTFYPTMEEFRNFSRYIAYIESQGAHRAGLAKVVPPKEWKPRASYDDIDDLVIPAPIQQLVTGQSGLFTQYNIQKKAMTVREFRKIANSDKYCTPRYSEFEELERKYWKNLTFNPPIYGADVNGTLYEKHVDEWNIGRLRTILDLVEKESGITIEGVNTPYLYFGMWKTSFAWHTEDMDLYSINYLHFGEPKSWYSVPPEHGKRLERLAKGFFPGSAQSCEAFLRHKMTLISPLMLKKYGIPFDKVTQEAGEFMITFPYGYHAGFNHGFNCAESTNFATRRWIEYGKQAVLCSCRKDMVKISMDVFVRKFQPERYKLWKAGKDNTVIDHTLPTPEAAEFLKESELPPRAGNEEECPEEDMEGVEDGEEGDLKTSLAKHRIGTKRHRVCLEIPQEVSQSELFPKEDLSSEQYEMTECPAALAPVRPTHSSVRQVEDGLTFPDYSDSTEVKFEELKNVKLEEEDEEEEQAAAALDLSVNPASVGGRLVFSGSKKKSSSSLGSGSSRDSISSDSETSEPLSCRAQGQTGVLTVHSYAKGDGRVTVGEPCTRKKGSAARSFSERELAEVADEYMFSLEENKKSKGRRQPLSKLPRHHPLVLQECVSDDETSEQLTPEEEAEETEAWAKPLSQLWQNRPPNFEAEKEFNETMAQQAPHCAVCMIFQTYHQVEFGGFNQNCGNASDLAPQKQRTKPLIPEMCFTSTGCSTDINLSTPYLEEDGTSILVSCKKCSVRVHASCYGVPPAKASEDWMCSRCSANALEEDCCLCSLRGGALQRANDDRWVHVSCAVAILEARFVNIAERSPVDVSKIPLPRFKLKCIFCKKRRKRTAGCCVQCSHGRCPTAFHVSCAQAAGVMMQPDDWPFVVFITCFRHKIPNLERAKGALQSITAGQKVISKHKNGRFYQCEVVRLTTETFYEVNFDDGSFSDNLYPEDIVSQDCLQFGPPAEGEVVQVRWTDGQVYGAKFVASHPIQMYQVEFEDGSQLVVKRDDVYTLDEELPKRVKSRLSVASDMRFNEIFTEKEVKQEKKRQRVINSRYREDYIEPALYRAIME
G9a inh = G9a (human) methyltransferase inhibition; Q96KQ7; G9a H3K9 monomethylation, AlphaScreen, 2 h; Potency, µM (highest dose often 102 µM), for the others: at the top dose activity, negative = inhibition, most hits filed as inhibitors; 350,000 tested, 8.8% active; also: % is scaled to controls: 0 for no effect and ±100 for the full control effect; nearly all actives have a fitted effect of over 75% in size
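Enzyme 20 nM + cpd, 15 min RT; add b-H3K9 pep 500 nM / SAM 20 uM; 2 h RT; anti-H3K9me1 Ab 0.5 ug/mL + SA donor / anti-rabbit acceptor beads 20 ug/mL each, 10 min; AlphaScreen read.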
Sfp PPTase inh = inhibitors of Bacillus subtilis Sfp phosphopantetheinyl transferase. Q9F4F7. Potency, µM, inactives show largest response in the series, negative = inhibition, most hits filed as inhibitors. Biochemical Sfp PPTase activity, qHTS. 310,000 tested, 3.5% active. AID 1490;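 also: the enzyme is Sfp with the accession as filed and its product quenches rhodamine fluorescence; 0% = enzyme reaction without inhibitor and -100% = no enzyme wells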
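With Hepes-Na pH 7.6 buffer containing 10 mM MgCl2, Sfp (15 nM) modified BHQ-2-YbbR (12.5 uM) using rhodamine-CoA (5 uM). Two reads 30 minutes apart at 525/598 nm yielded each well's rate.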
HP1b chromo inh = blocks HP1-beta chromodomain binding to methylated histone tails | P83916 | AID 540317 | AlphaScreen HP1-beta / biotin-H3K9me3 peptide binding | 390,000 tested, 0.56% active | Potency, µM (titrated, usually from 114 µM), without a hit: at the top dose activity change, negative = inhibition, actives largely listed as inhibitors; also: nearly all actives have a fitted effect of over 70% in size
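HP1-beta protein (50 nM final) preincubated 30 min at room temperature with biotinylated H3(1-18)K9me3 peptide (50 nM) in PBS pH 7.4, 0.01% Tween-20, then compound added for 30 min. AlphaScreen streptavidin donor/nickel chelate acceptor beads (10 ug/mL final), 30 min dark, luminescence read.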
BAZ2B block = BAZ2B (human) inhibition. Q9UIF8. AlphaScreen BAZ2B-H3K14Ac peptide displacement. Potency, µM (top dose mostly 114 µM), for the others: top-dose activity change, negative = inhibition, most hits filed as inhibitors. 360,000 tested, 4.4% active; also: % is scaled to controls: 0 for no effect and ±100 for the full control effect; nearly all actives have a fitted effect of over 60% in size
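Multi-concentration screen (max 110 uM) measuring displacement of acetylated histone H3 peptide from BAZ2B by AlphaScreen, using 50 nM protein, 50 nM peptide and 10 ug/mL streptavidin donor plus Ni-chelate acceptor beads.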
L3MBTL1 inh = blocks human L3MBTL1; AlphaScreen L3MBTL1–H3K9me1 peptide binding; 230,000 tested, 0.66% active; Potency, µM (top dose mostly 57.1 µM), for inactives: at the highest dose activity, negative = inhibition, actives largely listed as inhibitors; also: % is scaled to controls: 0 for no effect and ±100 for the full control effect; nearly all actives have a fitted effect of over 60% in size
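First, the protein-peptide complex forms for 30 min at room temperature (L3MBTL1 50 nM, biotinylated H3K9me1 peptide 75 nM). Next, compounds are pin-transferred and incubated 30 min. Finally, AlphaScreen beads are added and read after 30 min.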
* hit, by the source's call; u = inconclusive; x = no result given; [ ] = dose if it differs, or a comment. This is a sample that favours compounds with a hit; in the whole collection about 12% have one here. Calls follow the shape of the dose curve; as a rule, active = well fitted curve in the direction sought with a large enough effect; inconclusive = small, poorly fitted or top-dose-only effect, or another doubt; inactive = no such curve, though single readings can be large; an effect the other way counts as inactive or inconclusive. Potency is read from the fitted curve at half-maximal effect.

SMILES | JMJD2A Tudor | G9a inh | Sfp PPTase inh | HP1b chromo inh | BAZ2B block | L3MBTL1 inh
CNc1ncnc2ccc(-c3ccc4c(c3)OCO4)cc12 | x | 8%[0.501 µM] | 15% | x | x | x
O=C(CN1CCN(C(=O)c2ccco2)CC1)Nc1cccc(S(=O)(=O)N2CCCC2)c1 | -14% | u | x | 22% | 7% | -2%
Cc1ccc(C2CC2c2n[nH]c(=S)n2-c2cccc(C)c2)cc1 (centres undefined) | -27%[11.4 µM] | 14µM* | -16% | -19% | -31% | -18%
CC(C)CCCC(C)C1CCC2C3CC=C4CC(O)CC[C@@]4(C)C3CC[C@@]12C (some centres undefined) | x | x | 12% | x | x | x
COC(=O)NNC(=O)c1ccccc1OC | -1%[11.4 µM] | 12%[59 µM] | -16% | 70% | -2% | 7%
COc1ccccc1NC(=O)CCC(=O)c1ccc(-c2ccccc2)cc1 | 25µM* | -10%[59 µM] | -2% | -10% | 5% | 10%
COc1cc(-c2n[nH]c(=S)n2C(C)c2ccccc2)cc(OC)c1OC (centres undefined) | 13µM* | x | 0% | 32% | -1% | 31%
O=C(c1ccc2ccccc2c1)N1CCN(c2ccccn2)CC1 | -19% | 6% | 13% | 8% | -25% | 3%
Cc1ccc(NC(=O)CSc2nc3ccccc3nc2Cc2ccccc2F)cc1F | -17% | u | x | 40% | -10% | x
Oc1cc(NCc2cccnc2)ccc1-c1nc2ccccc2o1 | -1% | 26%[12.7 µM] | 1% | 39% | -2% | -8%
COc1ccccc1CN1CCCCCC1 | 1.3µM* | 40µM* | 8% | u | u | 2%
CC1CCN(c2nc(Cl)nc(Nc3ccc([N+](=O)[O-])cc3)n2)CC1 | u | 45µM* | 5% | -17% | u | -26%
CC(=O)C1=C(C)NC(SCC(N)=O)=C(C#N)C1c1sccc1C (centres undefined) | u | -25%[59 µM] | -2% | 30% | 0% | 3%
Cc1cc(NO)nc(-c2ccc(Br)cc2)n1 | 20µM* | u | u | u | x | -6%
CCCCSc1nc2sc3c(c2c(=O)[nH]1)CCC3 | -17% | -38% | -3% | 3% | 3% | -4%
CC(C)NC(=S)N1CCN(Cc2ccc3c(c2)OCO3)CC1 | -14% | 43%[12.7 µM] | 8% | 17% | -18% | -5%
Cc1nc(SCC(=O)Nc2cc(Cl)ccc2[N+](=O)[O-])nc(C)c1C | u | u | -13% | u | 40µM* | -21%
O=C(Nc1cc(Cl)ccc1O)c1cc2nc(-c3ccc4c(c3)OCO4)cc(C(F)(F)F)n2n1 | -8% | -8%[59 µM] | x | 19% | -8% | x
CN(C(=O)CSc1nc2ccccc2s1)c1c(N)n(Cc2ccccc2)c(=O)[nH]c1=O | -15% | 25µM* | -13% | 25% | -3% | x
CC(Sc1cccc[n+]1[O-])C(=O)Nc1ccc([N+](=O)[O-])cc1Cl (centres undefined) | -2% | 50µM* | -3% | 42% | -17% | 57%
COc1ccc(-n2c(=S)[nH]c3ccccc32)cc1 | 40µM* | 3.5µM* | 45µM* | 3% | u | x
S=C(NCc1ccccc1)NCc1ccco1 | -25% | u | -6% | 5% | -30% | x
Cn1nccc1C(=O)N1CCN(c2cccc(C(F)(F)F)c2)CC1 | -16% | 71µM* | 17% | 38% | -28% | x
Cc1cc2cc(CCNC(=O)c3ccc(C)c([N+](=O)[O-])c3)c(=O)[nH]c2cc1C | -20% | -6%[12.7 µM] | -2% | 5% | 6% | -4%
O=C(/C=C/c1ccccc1[N+](=O)[O-])Oc1ccccc1 | x | 71µM* | -6% | x | u | x
SMILES | JMJD2A Tudor | G9a inh | Sfp PPTase inh | HP1b chromo inh | BAZ2B block | L3MBTL1 inh
Cc1ccc(NC(=O)c2ccc(Cn3cc(Cl)cn3)o2)c(C)c1 | x | x | -5% | x | -6% | x
CCCOc1ccc(C2c3c(-c4ccccc4O)n[nH]c3C(=O)N2Cc2ccncc2)cc1OCC (centres undefined) | -19% | 0%[59 µM] | x | 53% | -11% | x
O=C1C2C3C=CC(CC3)C2C(=O)N1/N=C/c1c(O)ccc2ccccc12 (centres undefined) | -7% | 25µM* | -11% | 19% | -5% | -17%
COc1cccc(NC(=O)/C=C/c2ccc([N+](=O)[O-])cc2)c1 | -34% | 7.9µM* | 50µM* | -13% | u | x
CC(C)NC(=O)Cc1csc2nc(-c3ccccc3)cn12 | -18% | 7%[59 µM] | x | 15%[57 µM] | u | x
CCn1cc(C(=O)O)c(=O)c2cnc(N3CCN(C(=S)NC(=O)c4ccc(Br)cc4)CC3)nc21 | 56µM* | x | 22% | 27% | 1% | 14%
CCOC(=O)c1c(NC(=O)c2ccc(S(=O)(=O)N(CC(C)C)CC(C)C)cc2)sc2c1CCN(CC)C2 | -14% | 0%[59 µM] | x | 11% | 12% | x
Fc1ccc(NCc2cccnc2)cc1F | 79µM* | u | -11% | 27% | u | x
COc1ccc(-c2nnc3sc(-c4ccco4)nn23)cc1OC | -13% | u | -18% | 32% | -12% | x
CCOc1c(Cl)cc(CNCc2ccncc2)cc1OC | -8% | 56µM* | 21% | 33% | -32% | 2%
O=c1c2ccccc2sc2c(CO)ccc(NCCN3CCCCC3)c12 | 50µM* | x | x | u | x | x
CCOc1ccc(CN(CCc2ccc3c(c2)OCO3)Cc2cc(OC)cc(OC)c2)cc1 | 4µM* | 1.4µM* | x | u | u | x
Nc1cc(=O)[nH]c(SCc2cccc3ccccc23)n1 | -19% | 24% | -2% | 31% | -5% | x
Cc1ccc(N2CC(C(=O)NC3CC3)CC2=O)cc1Cl (centres undefined) | 0% | -7% | 23% | 4% | -1% | x
CCOC(=O)c1scc(-c2ccccc2)c1S(=O)(=O)Nc1cc(Cl)c(OC)cc1OC | -24% | 10µM* | x | u | u | x
CCN1C(C(=O)c2ccccc2)=C(OC(=O)C(C)C)c2ccccc2S1(=O)=O | -29% | -16%[59 µM] | x | 29% | -26% | x
COc1ccc(CN(C)S(=O)(=O)c2nnc(NC(=O)C(C)C)s2)cc1OC | 1% | u | x | 49% | 0% | x
COc1cccc(CNS(=O)(=O)c2cc(-c3cc(C)no3)ccc2C(C)C)c1 | 1% | 71µM* | 4% | 37% | -12% | x
Cn1ncc([N+](=O)[O-])c1C(=O)Nc1ccn(Cc2ccccc2F)n1 | -16% | 21%[59 µM] | 11% | 19% | -28% | -2%

Bioassay records deposited in PubChem BioAssay by National Center for Advancing Translational Sciences (NCATS).
